FECH inh = human FECH heme synthesis enzyme inhibition. P22830. purified FECH, Ni-mesoporphyrin absorbance 550 nm. calls only at 10 µM (by protocol). hit rate 3.3% among 20,000. AID 1671448;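 active = enzyme reaction rate more than 3 SD below the solvent-only control wells on the same plate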;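 note: lower slope than DMSO wells means FECH inhibition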
Target sequence (P22830 whole entry, looked up): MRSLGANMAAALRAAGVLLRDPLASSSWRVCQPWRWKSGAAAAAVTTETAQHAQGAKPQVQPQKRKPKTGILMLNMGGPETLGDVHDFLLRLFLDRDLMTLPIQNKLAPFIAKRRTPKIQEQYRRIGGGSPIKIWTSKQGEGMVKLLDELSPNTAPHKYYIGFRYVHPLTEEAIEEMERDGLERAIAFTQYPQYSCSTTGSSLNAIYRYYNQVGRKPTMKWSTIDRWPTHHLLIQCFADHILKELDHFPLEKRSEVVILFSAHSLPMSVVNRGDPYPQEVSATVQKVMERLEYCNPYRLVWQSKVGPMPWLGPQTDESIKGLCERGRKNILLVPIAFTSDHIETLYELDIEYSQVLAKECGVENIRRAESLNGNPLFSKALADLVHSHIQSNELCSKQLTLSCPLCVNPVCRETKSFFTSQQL
The depositor's hits bear a star; i = inactive; + = active, no number. This excerpt belongs to a sample that is enriched for hits.

SMILES	FECH inh
O=C(c1cncnc1)N1CCC(Cc2nnc(CO)n2-c2ccccc2)CC1	i
C=CCn1cc(CN(C)C(C)CC(=O)NC)c(C)n1 (stereo not given)	i
Cn1ncc2c(NCCNC(=O)c3cccnc3)nc(C(C)(C)C)nc21	i
CC(C)(C)c1ccc(-c2nc3nc(CN4CCc5ccccc5C4)cc(=O)n3[nH]2)cc1	+
CCOC(=O)CN1CCC2(CCCN(C(=O)c3cc(F)ccc3F)C2)C1 (stereo not given)	i
CCN(CCN(C)C)c1ncc(NS(=O)(=O)c2cc(C)cc(C)c2)cc1C(=O)O	i
Cc1ccc(S(=O)(=O)N2CCN(Cc3nc4cccnc4n3-c3ccccc3)CC2)cc1C	i
COCCCNc1nc(Nc2ccccc2C)c2cnn(-c3ccccc3)c2n1	i
Cc1ccccc1S(=O)(=O)NCc1nc2cccnc2n1Cc1ccc(F)cc1	i
COc1ccc(-c2cc(N3CCN(C(=O)Nc4ccc(C)c(C)c4)CC3)ncn2)cc1	i
O=c1cc(CNc2cccc(C(F)(F)F)c2)nc2nc(NCc3ccccc3)[nH]n12	i
CCC(CC)n1ncc(C)c1NC(=O)C(=O)Nc1ccccc1Cl	i
CCOc1ccccc1NCc1cc(=O)n2[nH]c(NCc3ccccc3)nc2n1	i
COCCNC(=O)C1(C)Cn2c(cc3ccsc32)C(=O)N1c1cccc(OC)c1 (stereo not given)	i
COc1cc2c(c(OC)c1)C(CCc1ccccc1)CC(=O)N2 (stereo not given)	i
CCn1cc(CN(C(=O)c2nccc3ccccc23)C(C)C)cn1	i
COc1cc2c(=O)n(Cc3ccc(C(=O)NC(C)C)cc3)c(=O)n(CC(=O)NC(C)C)c2cc1OC	i
O=C1CN(C(=O)CN2c3ccc(Br)cc3-c3ccccc3S2(=O)=O)c2ccccc2N1	i
O=c1cc(CN2CCN(CCO)CC2)nc2nc(NCc3ccc(Cl)cc3)[nH]n12	i
Cc1cc(C)n2nc(CN(C(=O)c3ccccc3)c3ccc(Cl)cc3)nc2n1	i
CCN(C1CCS(=O)(=O)C1)S(=O)(=O)c1cc(N2C(=O)CCS2(=O)=O)ccc1C (stereo not given)	+
COCCN(C(=O)c1ccc(NC(=O)C2CCC2)cc1)C1CCN(C)CC1	i
CC(Cn1ccnc1)NCc1cccc(-n2cccn2)c1 (stereo not given)	i
COc1ccc(N2C(=O)CCS2(=O)=O)cc1S(=O)(=O)Nc1ccc(S(N)(=O)=O)cc1	i
CCCc1cc(Sc2ccc(NC(=O)c3cccc(C)c3)cc2)n2ncnc2n1	i
SMILES	FECH inh
CCOc1ccc(Nc2nc(N3CCOCC3)nc3c2cnn3-c2ccccc2)cc1	i
CCCNC(=O)c1[nH]cnc1C(=O)NCCc1c[nH]c2ccccc12	i
CC(=O)NCCn1ccnc1-c1cc2ccccc2s1	i
Cc1cc(C)cc(Nc2nc(NCC3CCCO3)nc3c2cnn3-c2ccccc2)c1 (stereo not given)	i
CCc1ccc2c(c1)-c1ccccc1S(=O)(=O)N2CC(=O)Nc1ccccc1C(=O)N1CCCC1	i
CCOC(=O)C1CCN(S(=O)(=O)c2cc3c(cc2Cl)NC(=O)CO3)CC1	i
CCCCNC(=O)CC1CCN(S(=O)(=O)c2ccccc2)CC1	i
CC(=O)Nc1ccc(S(=O)(=O)NCc2nc3cccnc3n2C)cc1	i
CCc1c(C)nc2ncnn2c1Sc1ccc(NC(=O)Nc2ccc(OC)c(OC)c2)cc1	i
O=C(Nc1nc2n(n1)C(c1ccccc1)C=C(c1ccc(Cl)cc1)N2)c1ccc(Cl)cc1 (stereo not given)	i
COc1ccc(Nc2nc(N3CCC(C)CC3)nc3c2cnn3-c2ccccc2)cc1	+
Cc1ccc(NCc2cc(=O)n3[nH]c(-c4ccc(C(C)(C)C)cc4)nc3n2)cc1Cl	i
O=C(C1CNCCN1C(=O)c1ccc(Cn2cnnn2)cc1)N1CCCC1 (stereo not given)	i
CC(C)CNC(=O)c1nc[nH]c1C(=O)N1CCC(Cc2ccccc2)CC1	i
Cc1cccc(OCCN2CCCN(C(=O)c3ccco3)CC2)c1C	i
Cn1nc(C(=O)NCc2ccccc2)c2c1CCN(C(=O)c1ccccc1Cl)C2	i
NS(=O)(=O)c1ccc(CCNC(=O)Cc2csc(NC(=O)NC3CCCC3)n2)cc1	i
CN(CC(=O)NCc1ccccc1F)Cc1cccc2ncccc12	i
CCOc1ccc(NC(=O)CN2CCN(Cc3ccc(F)cc3)S2(=O)=O)cc1	i
CCc1cccc(CC)c1NS(=O)(=O)c1cc(N2C(=O)CCS2(=O)=O)ccc1OC	i
CCc1cc(Sc2ccc(NC(=O)Nc3ccccc3F)cc2)n2ncnc2n1	i
COc1ccc(N(Cc2nc3nc(C)c(Cl)c(C)n3n2)C(=O)CCc2ccccc2)cc1	i
CC(C)CC1(CO)CCCN(C(=O)c2cccc(C#CC(C)(C)O)c2)C1 (stereo not given)	+
CCOC(=O)CCc1c(C)nc2nc(CNc3cccc(C)c3)[nH]n2c1=O	+
OCC#Cc1ccc(-c2nccn2CCc2c[nH]c3ccccc23)s1	i
SMILES	FECH inh
Cc1nc(C(C)N(C)Cc2ccc(S(C)(=O)=O)cc2)c(C)s1 (stereo not given)	i
CCN1CCN(S(=O)(=O)c2ccc3c(c2)CCN3C(=O)CCC(=O)N2CCCCCC2)CC1	i
CCC(C(=O)Nc1ccc(Nc2nc(C)cc(Nc3ccc(OC)cc3)n2)cc1)c1ccccc1 (stereo not given)	i
Cc1cccc(C(=O)Nc2nc3n(n2)C(c2ccc(Cl)cc2)C=C(c2ccccc2)N3)c1 (stereo not given)	+
Cc1ccc(NC(=O)NCCn2c(-c3ccncc3)nc3cccnc32)c(C)c1	+
CC(=O)c1ccc(N2CCN(S(=O)(=O)c3cc(C(=O)N4CCCC4)cs3)CC2)cc1	+
O=c1cc(CNc2ccccc2F)nc2nc(NCc3ccccc3)[nH]n12	i
CCc1c(C)nc2ncnn2c1Sc1ccc(NC(=O)Nc2ccc(OC)cc2OC)cc1	+
COc1ccc(CNC(=O)C2CCCN2S(=O)(=O)c2ccc3c(c2)CCCC(=O)N3)cc1 (stereo not given)	i
CCCc1cc(Sc2ccc(NC(=O)c3ccc(C(C)(C)C)cc3)cc2)n2ncnc2n1	i
COc1ccc(CNS(=O)(=O)c2ccc(C(=O)N(C)C)s2)cc1	i
CC(=O)c1ccc(NC(=O)C2CC(=O)NC(N3CCCCC3)=N2)cc1 (stereo not given)	i
CN1CCN(C(=O)c2cnc3ccccc3n2)CC1=O	i
COc1ccccc1NC(=O)CN1CCCN(Cc2cccc(C)c2)S1(=O)=O	+
COc1ccc(NC(=O)CN2CCCN(Cc3ccc(C)cc3)S2(=O)=O)cc1	i
CCOc1ccc(N(Cc2nc3nc(C)cc(C)n3n2)C(=O)c2ccc(C)cc2)cc1	+
Cc1ccc(NC(=O)CN2c3ccc(Br)cc3-c3ccccc3S2(=O)=O)cc1	+
CN1C(=O)c2ccccc2Sc2cc(-c3noc(COc4ccc(F)cc4)n3)ccc21	i
Cc1ccccc1C(=O)N1CCc2c(c(C(=O)NCc3ccccc3)nn2C)C1	i
CCN(c1ccccc1)S(=O)(=O)c1cc(N2C(=O)CCS2(=O)=O)ccc1C	i
COc1ccccc1NCc1cc(=O)n2[nH]c(-c3ccccc3C)nc2n1	i
Cc1ccc(C)c(CNC(=O)Nc2nncs2)c1	i
O=C(NC1CCCCC1)c1nc[nH]c1C(=O)NCc1ccccc1	+
Cc1nc2c(c(NCCCc3nc4c(C)c(C)ccc4[nH]3)n1)CCNC2	i
c1ccc2sc(N3CCCN(c4ncnc5c4CCNC5)CC3)nc2c1	i

Assay outcomes as filed in PubChem.
